These results are taken from PubChem BioAssay (EPA / NIEHS).

Molecules are shown by their SMILES. Calls of active or inactive are those of the source. The calls were made as follows: active = hit-call score of the fitted dose curve at least 0.9, where 1 is the maximum; inactive = score below 0.9.

A short description of this assay: ATG_NRF2_ARE_CIS: Attagene CIS-FACTORIAL HepG2 Assay for human Nuclear Factor Erythroid 2 Related Factor 2 (NFR2) response to Antioxidant Response Elements (ARE) (AID 2282992).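 As to AC50: reporter mRNA level measured by RT-PCR and capillary electrophoresis fluorescence.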 The note with it: HepG2 Attagene ARE/NRF2 reporter, transcription factor activity; actives raise or lower the signal. Summed up: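 HepG2 cells transiently transfected with multiplexed cis-element reporter constructs, 24 h after chemical dosing; reporter mRNA quantified by RT-PCR, fluorescent primer extension, HpaI digestion and capillary electrophoresis. Bidirectional fit relative to DMSO.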
On to `CCOC(=O)c1ccc(C2CCC(NC[C@H](O)COc3ccc(O)c(NS(C)(=O)=O)c3)CC2)cc1` (some centres not stated), for which the molecule was called inactive. Same read-out and setting: to `CCOCCOCCOCCO` belongs “inactive”; to `COC(=O)c1ccccc1O`, “inactive”; to `CC(=O)OC[C@H]1O[C@@](COC(C)=O)(O[C@H]2O[C@H](COC(C)=O)[C@@H](OC(C)=O)[C@H](OC(C)=O)[C@H]2OC(C)=O)[C@@H](OC(C)=O)[C@@H]1OC(C)=O`, “inactive”. On the same count and under the same terms, to `CCC(C)(C)C(=O)O[C@H]1C[C@@H](C)C=C2C=C[C@H](C)[C@H](CC[C@@H]3C[C@@H](O)CC(=O)O3)[C@H]21` belongs “inactive”.

For orientation: AC50 means the concentration at which the activity in the assay is half-maximal. On to `CCCN(C1CCN(C(=O)C2CCNCC2)CC1)[C@@H]1CCc2ccc(OC)cc2C1`, for which the AC50 was 26.2 µM (active). As for `COc1ccc(/C=C/S(=O)(=O)NC(=O)c2ccc(C)cc2Cl)cc1`, the molecule was classed as inactive. `O=C(O)c1cc(N=Nc2ccc(S(=O)(=O)Nc3ccccn3)cc2)ccc1O`: the call was inactive. In the case of `CC(C)=CCC/C(C)=C\CO`, the AC50 was 100 µM (active). As to `C=CCCCCCCCCC(=O)O`, the molecule was classed as inactive. For the molecule `O=C(O)CC(O)C(=O)O` (configuration not stated), the molecule was called inactive. Regarding `CC(=O)c1ccc2c(c1)[C@H](NC(=O)c1ccc(F)cc1)[C@@H](O)C(C)(C)O2`, the outcome was inactive.

In the case of `Oc1ccc2c(c1)-c1ccccc1C2`, the AC50 was 2.77 µM (active).

With `CC(C)=CCC/C(C)=C/CO`, the call was inactive. For the molecule `CCc1cc(SCc2sc(-c3ccc(C(F)(F)F)cc3)nc2CN2CCN(c3ccc(OC)cc3)CC2)ccc1OCC(=O)O`, the AC50 was 4.51 µM (active). In the case of `CCN(C(=O)c1cc(C)cc(OC[C@H](C)Nc2ccncc2)c1)C(C)C`, the AC50 is 8.92 µM (active). On the same count and under the same terms, to `On1ccccc1=S` belongs 12.2 µM (active).
